According to the supplement of paper PMC12282887:
± gives the standard deviation of the averaged measurements.

Test system: E. coli BW25113 marRABp lux reporter
Experiment: promoter activity interaction Z-score (Lux/OD deviation from empty-vector control); higher = stronger promoter induction by the compound
Protocol: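 E. coli BW25113 (wild type or ΔmarA/ΔsoxS/Δrob) carrying pTU175 luxCDABE promoter reporters was grown in LB in 384-well plates at 37°C with each of 94 compounds at 4 two-fold concentrations, in biological duplicates. Luminescence and OD600 were read every 30 min for 12 h and integrated as AUC over 8 h (0-8 h WT, 1-9 h mutants). Lux AUC was divided by OD AUC; the interaction score is the residual of a Huber robust fit of each promoter against the empty-vector control, then Z-transformed per promoter.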

Structure (SMILES)	promoter activity interaction Z-score (0.0012 µg/ml, genetic background: wild type)	promoter activity interaction Z-score (0.0012 µg/ml, genetic background: ΔmarA)	promoter activity interaction Z-score (0.0012 µg/ml, genetic background: Δrob)	promoter activity interaction Z-score (0.0012 µg/ml, genetic background: ΔsoxS)	promoter activity interaction Z-score (0.0025 µg/ml, genetic background: wild type)	promoter activity interaction Z-score (0.0025 µg/ml, genetic background: ΔmarA)	promoter activity interaction Z-score (0.0025 µg/ml, genetic background: Δrob)	promoter activity interaction Z-score (0.0025 µg/ml, genetic background: ΔsoxS)	promoter activity interaction Z-score (0.005 µg/ml, genetic background: wild type)	promoter activity interaction Z-score (0.005 µg/ml, genetic background: ΔmarA)	promoter activity interaction Z-score (0.005 µg/ml, genetic background: Δrob)	promoter activity interaction Z-score (0.005 µg/ml, genetic background: ΔsoxS)	promoter activity interaction Z-score (0.0099 µg/ml, genetic background: wild type)	promoter activity interaction Z-score (0.0099 µg/ml, genetic background: ΔsoxS)	promoter activity interaction Z-score (0.034 µg/ml, genetic background: wild type)	promoter activity interaction Z-score (0.034 µg/ml, genetic background: ΔmarA)	promoter activity interaction Z-score (0.034 µg/ml, genetic background: Δrob)	promoter activity interaction Z-score (0.034 µg/ml, genetic background: ΔsoxS)	promoter activity interaction Z-score (0.067 µg/ml, genetic background: wild type)	promoter activity interaction Z-score (0.067 µg/ml, genetic background: ΔmarA)	promoter activity interaction Z-score (0.067 µg/ml, genetic background: Δrob)	promoter activity interaction Z-score (0.067 µg/ml, genetic background: ΔsoxS)	promoter activity interaction Z-score (0.13 µg/ml, genetic background: wild type)	promoter activity interaction Z-score (0.13 µg/ml, genetic background: ΔmarA)	promoter activity interaction Z-score (0.13 µg/ml, genetic background: Δrob)	promoter activity interaction Z-score (0.13 µg/ml, genetic background: ΔsoxS)	promoter activity interaction Z-score (0.27 µg/ml, genetic background: wild type)	promoter activity interaction Z-score (0.27 µg/ml, genetic background: ΔmarA)	promoter activity interaction Z-score (0.27 µg/ml, genetic background: Δrob)	promoter activity interaction Z-score (0.27 µg/ml, genetic background: ΔsoxS)
O=C(O)c1cn(C2CC2)c2cc(N3CCNCC3)c(F)cc2c1=O [Ciprofloxacin]	-0.376 ± 0.019	-0.0878 ± 0.24	-0.0711 ± 0.075	0.251 ± 0.081	-0.228 ± 0.28	-0.253 ± 0.031	-0.0459 ± 0.41	0.188 ± 0.098	-0.472 ± 0.005	-0.302 ± 0.12	-0.138 ± 0.072	0.0987 ± 0.0052	2.5 ± 0.32	4.16																
CCN1CCN(C(=O)N[C@@H](C(=O)N[C@@H]2C(=O)N3[C@@H]2SC(C)(C)[C@@H]3C(=O)O)c2ccccc2)C(=O)C1=O [Piperacillin]															-0.259 ± 0.22	-0.115 ± 0.2	-0.137 ± 0.032	-0.285 ± 0.24	0.0282 ± 0.023	-0.147 ± 0.33	-0.102 ± 0.11	-0.225 ± 0.29	-0.0179 ± 0.059	-0.0535 ± 0.27	-0.134 ± 0.096	-0.159 ± 0.072	-0.12 ± 0.057	-0.117 ± 0.15	-0.0506 ± 0.1	-0.145 ± 0.44
